Each structure is given as a SMILES string. Active and inactive are the calls of the source. The calls were made as follows: active = hit-call score of the fitted dose curve at least 0.9, where 1 is the maximum; inactive = score below 0.9.

Experiment [1] can be described thus: APR_HepG2_CellLoss_72hr: Apredica 72-hour HepG2 Assay for Cell Loss (AID 2282915). Particulars: high-content imaging. The procedure, abridged: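 Cell number comes from Hoechst 33342-labelled nuclei, imaged at 20x after 3.7% formaldehyde fixation. Dosing was 0.39–200 uM, ten concentrations in duplicate, 0.5% DMSO final, for 72 h. Bidirectional fit relative to DMSO baseline.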

The nature of experiment [2]: APR_HepG2_P-H2AX_72hr: Apredica 72-hour HepG2 Assay for H2AX Phosphorylation (AID 2282916).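 Also: phospho-histone H2A.x immunostain intensity per cell marking DNA damage.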 As to conditions: imaging, actives raise or lower the signal. The procedure, abridged:
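Phospho-histone H2A.x immunofluorescence, multiplexed with Hoechst and c-Jun, quantified by high-content imaging. Compounds applied to HepG2 for 72 h across ten concentrations (0.39–200 uM, 0.5% DMSO), in duplicate; DMSO baseline.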

Experiment [3] in a line: APR_HepG2_MitoMembPot_72hr: Apredica 72-hour HepG2 Assay for Mitochondrial Membrane Potential (AID 2282917). Particulars: imaging, actives raise or lower the signal. The procedure, abridged:
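Membrane potential read by MitoTracker Red CMXRos (250 nM, 30 min, pre-fixation) fluorescence imaging of HepG2 after 72 hr exposure. Ten concentrations, 0.39–200 uM, duplicate wells, 0.5% DMSO; fitted in both directions against DMSO baseline.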

Experiment [4] is described as follows: APR_HepG2_MitoticArrest_72hr: Apredica 72-hour HepG2 Assay for Mitotic Arrest (AID 2282918). As to conditions: high-content imaging, actives raise or lower the signal. Put shortly:
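Mitotic arrest in HepG2 is scored from phospho-histone H3 staining after 72 hr dosing across 0.39–200 uM, with DMSO at 0.5% v/v. Nuclei are identified by Hoechst 33342 and fluorescence intensity is quantified per cell.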

A short description of experiment [5]: APR_HepG2_MicrotubuleCSK_72hr: Apredica 72-hour HepG2 Assay for Microtubule CSK Stabilty (AID 2282919). As to conditions: HepG2 microtubule cytoskeleton, high-content imaging, actives raise or lower the signal. The procedure, abridged: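 High-content imaging of alpha-tubulin staining in fixed HepG2 cells after 72 hr treatment with ten concentrations from 0.39 to 200 uM (0.5% DMSO). Fitting was bidirectional against DMSO; taxol served as positive control.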

Experiment [6] can be described thus: APR_HepG2_P-H2AX_24hr: Apredica 24-hour HepG2 Assay for H2AX Phosphorylation (AID 2282920). As to conditions: high-content imaging, actives raise or lower the signal. Put shortly:
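Signal comes from a FITC-labeled secondary detecting phospho-histone H2A.x in fixed HepG2 cells, quantified by automated imaging at 20x. Dosing ran 24 hr across 0.39–200 uM with 0.5% v/v DMSO.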

Experiment [7] can be described thus: APR_HepG2_StressKinase_72hr: Apredica 72-hour HepG2 Assay for Stress Kinase (AID 2282921). As to conditions: HepG2 stress kinase (phospho-c-Jun) imaging, actives raise or lower the signal. The procedure, abridged: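 Stress kinase signal is phospho-c-Jun immunofluorescence (1:500 primary, Cy3 secondary) in fixed, permeabilized human HepG2 cells imaged at 20x. Exposure lasted 72 hr over ten concentrations from 0.39 to 200 uM, 0.5% DMSO, in duplicate. Bidirectional fit versus DMSO.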

Experiment [8] can be described thus: APR_HepG2_StressKinase_24hr: Apredica 24-hour HepG2 Assay for Stress Kinase (AID 2282922). Particulars: HepG2 stress kinase (phospho-c-Jun) imaging, actives raise or lower the signal. Put shortly:
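High-content imaging of phospho-c-Jun immunofluorescence in fixed, permeabilized HepG2 cells after 24 h dosing. Ten concentrations, 0.39 to 200 uM, run in duplicate at 0.5% v/v DMSO; gain or loss of signal versus DMSO.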

A short description of experiment [9]: APR_HepG2_p53Act_72hr: Apredica 72-hour HepG2 Assay for p53 Activation (AID 2282923).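 Also: average cellular p53 protein immunofluorescence intensity in HepG2 cells.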 Particulars: high-content imaging, actives raise or lower the signal. Put shortly: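 After 72 h with compound (ten points, 0.39 to 200 uM, final DMSO 0.5% v/v), fixed HepG2 cells were labelled with sheep anti-p53 and Hoechst 33342 and imaged; gain or loss versus DMSO scored.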

Experiment [10] in a line: APR_HepG2_MitoMass_72hr: Apredica 72-hour HepG2 Assay for Mitochondrial Mass (AID 2282924).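 Also: MitoTracker Red CMXRos stain intensity per cell imaged as mitochondrial mass.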 Particulars: high-content imaging, actives raise or lower the signal. The procedure, abridged:
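Readout is imaged MitoTracker Red (250 nM, 30 min, pre-fixation) signal, fitted bidirectionally against DMSO baseline. Human HepG2 liver cells received compound 0.39–200 uM in duplicate for 72 hr, final DMSO 0.5%.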

The nature of experiment [11]: APR_HepG2_NuclearSize_72hr: Apredica 72-hour HepG2 Assay for Nuclear Size (AID 2282925). Particulars: high-content imaging, actives raise or lower the signal. Put shortly:
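Nuclear size was read by high-content imaging of Hoechst 33342 stain after formaldehyde fixation. Compounds ran 72 h on HepG2 at 0.39 to 200 uM, with final DMSO 0.5% v/v. Curves fitted both directions relative to DMSO control.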

The nature of experiment [12]: ATG_CRE_CIS: Attagene CIS-FACTORIAL HepG2 Assay for human cAMP Responsive Element (CRE) binding protein 3 (AID 2282926). Particulars: HepG2 CRE cis-reporter, Attagene multiplexed mRNA; actives raise or lower the signal. The procedure, abridged: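 Cells carrying cis-regulated reporter constructs respond through their own endogenous factors. After 24 h treatment, RNA is reverse-transcribed, amplified, labelled and sized by capillary electrophoresis; up- and down-regulation are both scored against vehicle.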

Experiment [13] deals with CCAAT/enhancer-binding protein beta (Homo sapiens) (UniProt P17676). Put plainly: ATG_C_EBP_CIS: Attagene CIS-FACTORIAL HepG2 Assay for human CCAAT/Enhancer Binding Protein (C/EBP) beta (AID 2282927). As to conditions: HepG2 Attagene cis-factorial transcription factor reporter; actives raise or lower the signal. The procedure, abridged:
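Changes in reporter mRNA, rather than exogenous chimeric receptor activity, reflect native C/EBP signalling in transfected HepG2 cells dosed for 24 h; transcripts are detected by RT-PCR and capillary electrophoresis.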

Experiment [14] is described as follows: ATG_CMV_CIS: Attagene CIS-FACTORIAL HepG2 Assay for human CMV (Internal Marker) (AID 2282928).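 Also: endpoint acts as a background internal control marker rather than a target.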 As to conditions: HepG2 CMV promoter reporter, transcription factor profiling; actives raise or lower the signal. Put shortly: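 Fluorescence intensity of RT-PCR-derived reporter fragments, resolved by capillary electrophoresis, gives the signal. HepG2 liver cells bearing transfected cis-element reporters were treated 24 h; activity in either direction was fit relative to DMSO-treated controls.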

Experiment [15] is described as follows: ATG_DR4_LXR_CIS: Attagene CIS-FACTORIAL HepG2 Assay for human Liver X Receptor (LXR), DR4 submotif (AID 2282929). As to conditions: HepG2 Attagene DR4 cis-reporter, mRNA transcription; actives raise or lower the signal. Put shortly:
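Cells were transfected with multiple reporter transcription units, exposed to chemicals for 24 hours, then lysed for RNA. Reporter mRNA induction was measured by RT-PCR with capillary electrophoresis detection and fitted in both directions relative to DMSO.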

A short description of experiment [16]: ATG_AP_1_CIS: Attagene CIS-FACTORIAL HepG2 Assay for human Activator Protein 1 (AP-1) (AID 2282931). Particulars: HepG2 Attagene cis-factorial AP-1 reporter mRNA; actives raise or lower the signal. Put shortly: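 Endogenous transcription-factor activity in human HepG2 liver cells is read through a cis-promoter reporter transcript, sampled 24 h after dosing. Detection uses RT-PCR with capillary electrophoresis; values come from bidirectional fitting relative to DMSO.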

Experiment [17] can be described thus: ATG_AP_2_CIS: Attagene CIS-FACTORIAL HepG2 Assay for human Activator Protein 2 (AP-2) (AID 2282932). Particulars: HepG2 AP-2 cis-reporter, Attagene transcription factor profiling; actives raise or lower the signal. The procedure, abridged: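 Endogenous transcription factor activity is reported through transfected multiplex reporter constructs in HepG2, after 24 h of compound exposure. Transcripts were quantified by RT-PCR and capillary electrophoresis of fluorescent fragments. Bidirectional fit against DMSO.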

Experiment [18] is described as follows: ATG_BRE_CIS: Attagene CIS-FACTORIAL HepG2 Assay for human Bone Morphogenetic Protein (BMP) Response Element (BRE) (AID 2282933). Particulars: HepG2 BMP response element reporter, Attagene transcription factor profiling; actives raise or lower the signal. The procedure, abridged: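 After a 24 h chemical treatment, transiently transfected HepG2 cells were lysed for RNA; reporter transcripts were quantified by fluorescent RT-PCR and capillary electrophoresis, normalised to DMSO.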

Experiment [19] addresses Retinoic acid receptor alpha (Homo sapiens) (UniProt P10276). Description: ATG_DR5_RAR_CIS: Attagene CIS-FACTORIAL HepG2 Assay for human Retinoic Acid Receptor Alpha (RARE), DR5 submotif (AID 2282934). As to conditions: HepG2 Attagene cis-factorial RARE DR5 reporter, mRNA; actives raise or lower the signal. The procedure, abridged: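 HepG2, transient cis-reporter transfection, 24 h exposure. mRNA readout: RT-PCR, FAM label, HpaI cut, capillary electrophoresis. DMSO baseline, gain/loss fitting.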

For experiment [20], the target named is Aryl hydrocarbon receptor (Homo sapiens) (UniProt P35869). Description: ATG_Ahr_CIS: Attagene CIS-FACTORIAL HepG2 Assay for human Aryl Hydrocarbon Receptor (Ahr) (AID 2282930). Particulars: HepG2 AhR cis-factorial reporter transcription; actives raise or lower the signal. The procedure, abridged: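 HepG2, transient MRTU (cis) transfection, 24 h exposure. RNA → cDNA → PCR → 6-FAM primer extension → HpaI 2 h 37 C → CE. Fit: bidirectional, DMSO baseline.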
Aryl hydrocarbon receptor (Homo sapiens), sequence (P35869 whole entry, looked up): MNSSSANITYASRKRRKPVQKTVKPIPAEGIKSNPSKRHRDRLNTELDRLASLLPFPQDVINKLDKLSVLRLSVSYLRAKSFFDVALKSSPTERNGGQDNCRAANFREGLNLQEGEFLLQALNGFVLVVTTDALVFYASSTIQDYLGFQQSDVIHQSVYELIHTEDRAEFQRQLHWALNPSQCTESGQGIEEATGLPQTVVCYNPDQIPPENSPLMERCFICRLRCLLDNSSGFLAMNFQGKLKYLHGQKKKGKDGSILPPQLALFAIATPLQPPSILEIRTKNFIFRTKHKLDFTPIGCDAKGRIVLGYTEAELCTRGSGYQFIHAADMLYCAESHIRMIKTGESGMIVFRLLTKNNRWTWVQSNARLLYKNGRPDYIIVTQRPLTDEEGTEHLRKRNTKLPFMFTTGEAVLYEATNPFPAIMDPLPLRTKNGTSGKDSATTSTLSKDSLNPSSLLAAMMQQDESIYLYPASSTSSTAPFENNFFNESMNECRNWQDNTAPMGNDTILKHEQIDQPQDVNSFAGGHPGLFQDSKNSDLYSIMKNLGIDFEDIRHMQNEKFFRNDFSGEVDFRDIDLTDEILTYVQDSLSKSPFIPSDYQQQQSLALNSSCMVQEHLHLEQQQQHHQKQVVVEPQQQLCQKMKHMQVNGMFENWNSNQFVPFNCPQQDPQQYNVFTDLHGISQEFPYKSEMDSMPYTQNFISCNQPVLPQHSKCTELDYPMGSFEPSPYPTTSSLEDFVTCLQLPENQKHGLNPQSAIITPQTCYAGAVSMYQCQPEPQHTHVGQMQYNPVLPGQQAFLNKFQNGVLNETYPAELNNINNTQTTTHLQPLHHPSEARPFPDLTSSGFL

Retinoic acid receptor alpha (Homo sapiens), sequence (P10276 whole entry, looked up): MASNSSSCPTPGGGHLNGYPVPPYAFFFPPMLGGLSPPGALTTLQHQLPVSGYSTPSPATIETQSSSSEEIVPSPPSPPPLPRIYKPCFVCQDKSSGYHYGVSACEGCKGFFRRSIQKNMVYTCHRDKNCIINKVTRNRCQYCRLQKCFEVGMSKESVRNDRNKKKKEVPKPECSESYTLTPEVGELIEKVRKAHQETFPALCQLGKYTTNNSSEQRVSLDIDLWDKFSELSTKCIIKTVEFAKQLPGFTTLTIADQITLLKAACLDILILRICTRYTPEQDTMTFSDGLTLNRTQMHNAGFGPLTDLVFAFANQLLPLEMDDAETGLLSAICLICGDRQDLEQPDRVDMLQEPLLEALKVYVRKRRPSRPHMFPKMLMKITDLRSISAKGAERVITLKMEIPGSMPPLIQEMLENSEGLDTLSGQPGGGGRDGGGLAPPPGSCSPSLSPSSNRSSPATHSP
CCAAT/enhancer-binding protein beta (Homo sapiens), sequence (P17676 whole entry, looked up): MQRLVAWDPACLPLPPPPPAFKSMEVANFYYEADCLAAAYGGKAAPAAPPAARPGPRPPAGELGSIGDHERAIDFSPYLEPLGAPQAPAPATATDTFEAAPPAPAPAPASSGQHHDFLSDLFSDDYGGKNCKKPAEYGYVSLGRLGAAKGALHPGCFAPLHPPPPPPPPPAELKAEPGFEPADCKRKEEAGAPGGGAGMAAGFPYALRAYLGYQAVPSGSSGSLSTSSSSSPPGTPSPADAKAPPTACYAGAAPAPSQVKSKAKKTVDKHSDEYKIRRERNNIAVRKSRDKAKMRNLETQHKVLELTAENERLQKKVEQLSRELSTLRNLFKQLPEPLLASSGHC

As for `CCCCC(CC)C(=O)OCCOCCOCCOC(=O)C(CC)CCCC` (stereo not given), the values for the AC50 in [1], in experiment [4] and in experiment [15] were 89.8 µM (active), 91.2 µM (active) and 160 µM (active), respectively. The call in [2], in experiment [3], in [5], in experiment [6], in [7] and in experiment [8] was inactive. In addition, the call in [9], in experiment [10], in experiment [11], in [12], in [13] and in [14] was inactive. The compound was classed as inactive in experiment [16], in experiment [17], in [18] and in [19].
Consider `CCCOc1ccc(S(=O)(=O)N2CCN(CC)CC2)cc1-c1nc2c(CC)n(Cc3ccccn3)nc2c(=O)[nH]1`, for which the half-maximal activity concentration (AC50) in experiment [1] is 88.5 µM (active); in experiment [2], 99.7 µM (active); in experiment [4], 90.2 µM (active); in experiment [15], 150 µM (active). Further, the compound was classed as inactive in experiment [3], in [5], in experiment [6], in experiment [7], in experiment [8] and in experiment [10]. Besides, the outcome in experiment [11], in experiment [12], in [13], in [14], in experiment [20] and in [16] was inactive. Besides, the compound was called inactive in [17] and in [19].
`CCc1cccc(CC)c1N`: the compound was classed as inactive in [1], in [2], in experiment [3], in [4], in [5] and in [6]. Besides, the compound was called inactive in [7], in experiment [8], in experiment [9], in [10], in experiment [11] and in experiment [12]. For the same compound, the result in experiment [13], in experiment [14], in experiment [15], in [20], in experiment [16] and in [17] was inactive.
With `Cn1c(=O)c2[nH]cnc2n(C)c1=O`, the compound was called inactive in experiment [1], in experiment [2], in experiment [3], in experiment [4], in [5] and in experiment [6]. Also, the compound was called inactive in [7], in experiment [8], in experiment [9], in experiment [10], in [11] and in [12]. Also, the result in [13], in experiment [14], in [15], in experiment [20], in experiment [16] and in experiment [17] was inactive. Further, the compound was called inactive in experiment [18].
For the compound `NC(N)=O`, the compound was called inactive in [1], in experiment [2], in [3], in [4], in [5] and in experiment [6]. Also, the result in [7], in experiment [8], in experiment [10], in experiment [11], in [12] and in experiment [13] was inactive. Also, the outcome in experiment [15], in experiment [16] and in experiment [17] was inactive.
In the case of `CNC(C)=O`, the outcome in experiment [1], in experiment [2], in experiment [3], in experiment [4], in [5] and in [6] was inactive. In addition, the result in experiment [7], in experiment [8], in experiment [10], in experiment [11], in experiment [12] and in experiment [13] was inactive. Moreover, the compound was classed as inactive in [14], in experiment [15], in [20], in [16], in experiment [17] and in experiment [19].
`C[C@@H](Oc1ccc(CNC(=O)c2cccnc2Oc2ccc3c(c2)OCO3)c(F)c1)C(=O)O`: the result in experiment [1], in [2], in experiment [3], in experiment [4], in experiment [5] and in experiment [6] was inactive. For the same compound, the compound was called inactive in experiment [7], in experiment [8], in experiment [10], in experiment [11], in experiment [12] and in experiment [13]. Moreover, the call in experiment [14], in experiment [15], in [20], in experiment [16], in experiment [17] and in experiment [18] was inactive.

The AC50 is the concentration at which the activity in the assay is half-maximal.

The record behind these values is PubChem BioAssay (EPA / NIEHS).
